# Test results reported in PubChem BioAssay (EPA / NIEHS).
# Results filed as inconclusive are left out. Active and inactive are the calls of the source. The calls were made as follows: active = hit-call score of the fitted dose curve at least 0.9, where 1 is the maximum; inconclusive = response in the unintended direction; inactive = score below 0.9.
# Assays:
# [1] = biological target: guinea pig Opioid, Kappa 1 Receptor (OpiateK), OPRK1 (gene 100135587) (UniProt P41144); assay: NVS_GPCR_gOpiateK: NovaScreen (NVS) G Protein-Coupled Receptor Assay for guinea pig Opioid, Kappa 1 Receptor (OpiateK) (AID 2283252);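 also: radioligand displacement from kappa opioid receptor in guinea pig cerebellar membranes; active means reduced radioligand binding relative to DMSO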
# Method in brief: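 Signal is scintillation counts of filter-trapped radioligand bound to guinea pig cerebellar membrane receptor, measured 2 hours post-dosing. Activity is loss of binding versus DMSO, first at 25 uM in duplicate, then as concentration series for actives.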
# [2] = biological target: Muscarinic acetylcholine receptor M2 (Homo sapiens) (UniProt P08172); assay: NVS_GPCR_hM2: NovaScreen (NVS) G Protein-Coupled Receptor Assay for human Muscarinic, M2 Receptor (AID 2283273)
# Method in brief: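 CHO membrane prep, radioligand + test compound, 1 h; filtration, scintillation count. Screen 25 uM duplicate → conc. series for actives. Readout: decrease in binding vs DMSO control.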
# [3] = biological target: human Endothelin Receptor Type A (ETA), EDNRA (gene 1909) (UniProt P25101); assay: NVS_GPCR_hETA: NovaScreen (NVS) G Protein-Coupled Receptor Assay for human Endothelin Receptor Type A (ETA) (AID 2283265)
# Method in brief: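 Cell-free radioligand displacement using SH-SY5Y-derived protein, 3 h incubation, filter-based scintillation counting. Primary screen in duplicate at 25 uM; actives then run in concentration-response up to 50 uM; loss of binding fitted versus DMSO.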
# [4] = biological target: Muscarinic acetylcholine receptor M1 (Homo sapiens) (UniProt P11229); assay: NVS_GPCR_hM1: NovaScreen (NVS) G Protein-Coupled Receptor Assay for human Muscarinic, M1 Receptor (AID 2283270)
# Method in brief: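 Cell-free radioligand displacement using membrane protein extracted from CHO cells, read by filter-based scintillation counting 1 h after dosing. Loss of bound signal fitted versus DMSO; primary screen single concentration 25 uM in duplicate, actives followed by concentration series.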
# [5] = biological target: human Orphanin, Opioid Related Nociceptin Receptor 1 (ORL1), OPRL1 (gene 4987) (UniProt P41146); assay: NVS_GPCR_hORL1: NovaScreen (NVS) G Protein-Coupled Receptor Assay for human Orphanin, Opioid Related Nociceptin Receptor 1 (ORL1) (AID 2283283)
# Method in brief: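 Filter-based radioligand displacement with receptor extracted from HEK293 cells, read 1 hour after dosing by scintillation counting. Duplicate single-point screen at 25 uM; qualifying chemicals then run in concentration-response to 50 uM, analysed relative to DMSO.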
# Sequence of Muscarinic acetylcholine receptor M2 (Homo sapiens) (P08172 whole entry, looked up): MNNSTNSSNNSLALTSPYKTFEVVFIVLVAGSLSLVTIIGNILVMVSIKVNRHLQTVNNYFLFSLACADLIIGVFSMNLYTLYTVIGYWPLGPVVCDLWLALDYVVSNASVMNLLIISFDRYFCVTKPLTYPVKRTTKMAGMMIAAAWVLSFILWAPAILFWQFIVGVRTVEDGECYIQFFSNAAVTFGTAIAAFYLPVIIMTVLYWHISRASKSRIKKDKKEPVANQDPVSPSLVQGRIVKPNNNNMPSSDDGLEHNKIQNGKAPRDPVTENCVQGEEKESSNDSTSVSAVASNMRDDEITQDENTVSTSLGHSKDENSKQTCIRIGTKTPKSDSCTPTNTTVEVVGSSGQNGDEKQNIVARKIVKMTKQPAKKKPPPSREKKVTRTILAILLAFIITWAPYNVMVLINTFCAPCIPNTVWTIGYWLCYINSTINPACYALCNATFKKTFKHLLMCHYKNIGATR
# Sequence of human Orphanin, Opioid Related Nociceptin Receptor 1 (ORL1), OPRL1 (gene 4987) (P41146 whole entry, looked up): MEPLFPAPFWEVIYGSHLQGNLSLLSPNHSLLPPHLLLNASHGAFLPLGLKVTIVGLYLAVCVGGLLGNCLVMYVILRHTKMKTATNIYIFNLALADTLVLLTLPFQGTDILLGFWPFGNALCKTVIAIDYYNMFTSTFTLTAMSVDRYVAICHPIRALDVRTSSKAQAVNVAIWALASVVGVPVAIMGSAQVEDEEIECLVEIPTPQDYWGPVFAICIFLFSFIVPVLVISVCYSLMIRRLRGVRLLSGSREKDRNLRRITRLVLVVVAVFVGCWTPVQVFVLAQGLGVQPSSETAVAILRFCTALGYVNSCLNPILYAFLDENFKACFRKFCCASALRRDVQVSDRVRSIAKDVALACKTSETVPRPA
# Sequence of guinea pig Opioid, Kappa 1 Receptor (OpiateK), OPRK1 (gene 100135587) (P41144 whole entry, looked up): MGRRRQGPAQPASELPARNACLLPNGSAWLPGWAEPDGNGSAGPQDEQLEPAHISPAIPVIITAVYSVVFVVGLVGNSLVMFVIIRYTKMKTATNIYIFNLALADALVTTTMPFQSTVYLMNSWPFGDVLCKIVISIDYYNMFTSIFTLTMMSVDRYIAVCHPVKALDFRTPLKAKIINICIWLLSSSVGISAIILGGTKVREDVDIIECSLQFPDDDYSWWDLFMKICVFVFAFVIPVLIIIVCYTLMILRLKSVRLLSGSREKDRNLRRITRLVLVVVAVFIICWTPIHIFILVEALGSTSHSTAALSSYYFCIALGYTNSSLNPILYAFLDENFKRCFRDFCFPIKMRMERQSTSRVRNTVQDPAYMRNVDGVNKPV
# Sequence of human Endothelin Receptor Type A (ETA), EDNRA (gene 1909) (P25101 whole entry, looked up): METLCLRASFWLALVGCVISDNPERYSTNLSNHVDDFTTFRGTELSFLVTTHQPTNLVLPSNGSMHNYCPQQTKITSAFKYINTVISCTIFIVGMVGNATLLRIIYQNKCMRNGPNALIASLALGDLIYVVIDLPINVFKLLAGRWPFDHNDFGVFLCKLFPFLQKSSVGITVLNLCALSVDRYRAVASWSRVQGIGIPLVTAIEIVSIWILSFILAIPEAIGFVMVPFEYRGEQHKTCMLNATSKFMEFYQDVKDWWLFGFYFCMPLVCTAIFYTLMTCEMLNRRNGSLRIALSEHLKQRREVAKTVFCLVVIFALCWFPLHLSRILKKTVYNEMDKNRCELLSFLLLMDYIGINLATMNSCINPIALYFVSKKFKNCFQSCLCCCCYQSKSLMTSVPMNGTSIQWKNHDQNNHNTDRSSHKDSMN
# Sequence of Muscarinic acetylcholine receptor M1 (Homo sapiens) (P11229 whole entry, looked up): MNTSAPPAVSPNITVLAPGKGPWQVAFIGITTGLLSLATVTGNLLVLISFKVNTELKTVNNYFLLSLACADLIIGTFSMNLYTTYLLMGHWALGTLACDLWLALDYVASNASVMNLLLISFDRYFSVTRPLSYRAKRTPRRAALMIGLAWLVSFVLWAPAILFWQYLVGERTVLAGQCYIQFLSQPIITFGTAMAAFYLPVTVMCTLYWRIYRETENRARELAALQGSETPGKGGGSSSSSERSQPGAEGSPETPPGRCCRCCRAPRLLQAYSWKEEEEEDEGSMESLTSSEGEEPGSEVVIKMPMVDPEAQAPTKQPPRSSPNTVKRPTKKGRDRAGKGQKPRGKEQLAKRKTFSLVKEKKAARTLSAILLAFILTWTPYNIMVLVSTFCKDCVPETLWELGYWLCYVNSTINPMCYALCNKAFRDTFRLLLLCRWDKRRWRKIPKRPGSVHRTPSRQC
smiles,measurement,setting,value
c1ccc(C[P+](c2ccccc2)(c2ccccc2)c2ccccc2)cc1,AC50,[1],1.98 µM (active)
same,AC50,[2],1.22 µM (active)
Cc1ccc(S(=O)(=O)C(I)I)cc1,outcome,[1],inactive
CCCCCCCCCCCCCC[P+](CCCC)(CCCC)CCCC,AC50,[3],6.26 µM (active)
same,AC50,[4],1.02 µM (active)
same,AC50,[5],6.46 µM (active)
CCCCCCCCn1sc(Cl)c(Cl)c1=O,outcome,[3],inactive
same,AC50,[5],16.5 µM (active)
Oc1ccc(C2(c3ccc(O)c(C4CCCCC4)c3)CCCCC2)cc1C1CCCCC1,AC50,[2],8.57 µM (active)
